Test results reported in PubChem BioAssay (NCI).
About 83,000 compounds went through this panel and 20% of them were active in at least one assay; those are over-represented in the sample as a whole.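 48-hour exposure, single concentration, 96-well plates; percent growth endpoint where 0 means no net growth. Active: below 10.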 Active and inactive are the calls of the source.

Experiments:
Test in all cases: NCI-60 one-dose screen, 48 h (100 = growth as untreated, 0 = no growth, -100 = all killed)
Settings in all cases: 10 µM
SK-MEL-2 melanoma = test system: SK-MEL-2 melanoma
EKVX NSCLC = test system: EKVX NSCLC
SN12C renal = test system: SN12C renal
UO-31 renal = test system: UO-31 renal
ACHN renal = test system: ACHN renal
CAKI-1 renal = test system: CAKI-1 renal
A498 renal = test system: A498 renal
CCRF-CEM leukemia = test system: CCRF-CEM leukemia
MOLT-4 leukemia = test system: MOLT-4 leukemia

Measured: growth

C/C(=N\O)c1ccc(NC(=O)CSc2nnc(-c3ccccc3)n2-c2ccccc2)cc1
inactive: SK-MEL-2 melanoma 118% | EKVX NSCLC 91.9% | SN12C renal 72.4% | UO-31 renal 76.2% | ACHN renal 63.7% | CAKI-1 renal 85.6% | A498 renal 92.7% | CCRF-CEM leukemia 92% | MOLT-4 leukemia 95.2%

Clc1nc2ccc(Br)cc2cc1-c1nc2ccccc2[nH]1
inactive: SK-MEL-2 melanoma 120% | EKVX NSCLC 50.3% | SN12C renal 15.2% | UO-31 renal 79.7% | CAKI-1 renal 84.2% | A498 renal 39.9% | CCRF-CEM leukemia 72.9% | MOLT-4 leukemia 47.2%
active: ACHN renal 2.34%

c1ccc(/C(=N\Nc2ccc3ccccc3n2)c2ccccn2)cc1
active: SK-MEL-2 melanoma -9.63% | ACHN renal 0.2% | CAKI-1 renal -2.91% | A498 renal -47.3% | CCRF-CEM leukemia -39% | MOLT-4 leukemia -21.8%
inactive: EKVX NSCLC 15.1% | SN12C renal 18.5% | UO-31 renal 13.7%

NC(N)=N/N=C(\N=Nc1ccccc1)c1ccc(Cl)cc1
inactive: SK-MEL-2 melanoma 52.5% | EKVX NSCLC 49.2% | SN12C renal 76.3% | ACHN renal 25.1% | A498 renal 14.7%
active: UO-31 renal 4.05% | CAKI-1 renal 1.66% | CCRF-CEM leukemia -4.7% | MOLT-4 leukemia 2.47%

COc1ccc(C(=O)c2cc3c(OC)c(OC)c(OC)cc3[nH]2)cc1
inactive: SK-MEL-2 melanoma 43.7% | EKVX NSCLC 98.4% | SN12C renal 75.1% | UO-31 renal 56% | ACHN renal 79.4% | CAKI-1 renal 128% | A498 renal 59.9% | CCRF-CEM leukemia 42.8% | MOLT-4 leukemia 50.2%

COc1ccc(-c2n[nH]nc2-c2cc(OC)c(OC)c(OC)c2)cc1
inactive: SK-MEL-2 melanoma 21.2% | EKVX NSCLC 54.4% | SN12C renal 25% | UO-31 renal 44.3% | ACHN renal 41.2% | CAKI-1 renal 27.6%
active: A498 renal -12.9% | CCRF-CEM leukemia 9.31% | MOLT-4 leukemia 6.91%

COc1ccc(C2CC(c3cc(OC)c(OC)c(OC)c3)=NN2)cc1 (stereo unspecified)
inactive: SK-MEL-2 melanoma 87.6% | EKVX NSCLC 91.2% | SN12C renal 94.5% | UO-31 renal 62.7% | ACHN renal 99% | CAKI-1 renal 69% | A498 renal 87.4% | CCRF-CEM leukemia 57.3% | MOLT-4 leukemia 73.4%

COc1ccc2c(c1)OC(N)=C(C#N)C2c1cc(OC)c(OC)c(OC)c1 (stereo unspecified)
active: A498 renal -14.1% | CCRF-CEM leukemia 7.72% | MOLT-4 leukemia 7.89%
inactive: SK-MEL-2 melanoma 27.3% | EKVX NSCLC 49.7% | SN12C renal 25% | UO-31 renal 47.2% | ACHN renal 32.8% | CAKI-1 renal 30.4%

CN(C)CCOc1ccc(-c2nc3sccn3c2-c2ccnc(S(C)(=O)=O)n2)cc1
inactive: SK-MEL-2 melanoma 111% | EKVX NSCLC 102% | SN12C renal 101% | UO-31 renal 97.1% | ACHN renal 106% | CAKI-1 renal 98.8% | A498 renal 96.3% | CCRF-CEM leukemia 91% | MOLT-4 leukemia 109%

CCN1C(=O)CC(SC2CC(=O)N(CC)C2=O)C1=O (stereo unspecified)
inactive: SK-MEL-2 melanoma 93.6% | EKVX NSCLC 95.9% | SN12C renal 98.6% | UO-31 renal 80.2% | ACHN renal 106% | CAKI-1 renal 95.1% | A498 renal 74.9% | CCRF-CEM leukemia 94.1% | MOLT-4 leukemia 72%

COc1cc(C2C(C#N)=C(N)Oc3cc(O)ccc32)cc(OC)c1OC (stereo unspecified)
active: A498 renal -5.59% | CCRF-CEM leukemia 8.88% | MOLT-4 leukemia 6.05%
inactive: SK-MEL-2 melanoma 23.4% | EKVX NSCLC 55.3% | SN12C renal 35.9% | UO-31 renal 43% | ACHN renal 51.8% | CAKI-1 renal 30.7%

COc1cc2c(Nc3ccc(-c4ccc(N)cc4)cc3)ncnc2c(OC)c1OC
active: CAKI-1 renal 3.89%
inactive: SK-MEL-2 melanoma 18.5% | EKVX NSCLC 59.2% | SN12C renal 62.2% | UO-31 renal 22.7% | ACHN renal 32.1% | A498 renal 43.4% | CCRF-CEM leukemia 23.3% | MOLT-4 leukemia 19.8%

COc1ccc(Cl)cc1Nc1nc(C(F)(F)F)ccc1C(=O)N/N=C/c1ccc(Cl)cc1
inactive: SK-MEL-2 melanoma 26.4% | EKVX NSCLC 56.6% | SN12C renal 49% | UO-31 renal 18.8% | ACHN renal 36.8% | CAKI-1 renal 13.3%
active: A498 renal -35.2% | CCRF-CEM leukemia 1.78% | MOLT-4 leukemia 1.89%

COc1cc2c(Nc3ccc(S(N)(=O)=O)cc3)ncnc2c(OC)c1OC
inactive: SK-MEL-2 melanoma 92.4% | EKVX NSCLC 100% | SN12C renal 93.5% | UO-31 renal 67.3% | ACHN renal 99.4% | CAKI-1 renal 92% | A498 renal 103% | CCRF-CEM leukemia 92.5% | MOLT-4 leukemia 97.3%

COc1cc(C2CC(c3ccccc3)=NN2C(C)=O)cc(OC)c1OC (stereo unspecified)
inactive: SK-MEL-2 melanoma 47.6% | EKVX NSCLC 51% | SN12C renal 63.5% | UO-31 renal 58.1% | ACHN renal 54.9% | CAKI-1 renal 38.8% | A498 renal 50.6% | CCRF-CEM leukemia 34.5% | MOLT-4 leukemia 29%

CS(=O)(=O)c1nccc(-c2c(-c3ccc(OCCc4ccccc4)cc3)nc3sccn23)n1
inactive: SK-MEL-2 melanoma 108% | EKVX NSCLC 94% | SN12C renal 90.3% | UO-31 renal 90.6% | ACHN renal 101% | CAKI-1 renal 90% | A498 renal 84.5% | CCRF-CEM leukemia 92% | MOLT-4 leukemia 88.9%

O=C(CSc1nnc(-c2cccnc2SCc2ccccc2)o1)Nc1nc(Cl)cc(Cl)n1
inactive: SK-MEL-2 melanoma 102% | EKVX NSCLC 103% | SN12C renal 103% | UO-31 renal 67.7% | ACHN renal 103% | CAKI-1 renal 95.8% | A498 renal 112% | CCRF-CEM leukemia 101% | MOLT-4 leukemia 95.7%

Nc1ncc(-c2cnn(C3CCNCC3)c2)cc1-c1nc2ccccc2o1
active: UO-31 renal -17.7% | CCRF-CEM leukemia -53.7% | MOLT-4 leukemia -35.7%
inactive: SK-MEL-2 melanoma 22.1% | EKVX NSCLC 85.3% | SN12C renal 14.1% | ACHN renal 21.9% | CAKI-1 renal 68.3% | A498 renal 36.4%

COc1cc2cc(Oc3ccc(NC(=O)Nc4ccc(C(F)(F)F)cc4)cc3)c(C)nc2cc1OC
inactive: SK-MEL-2 melanoma 76.7% | EKVX NSCLC 75.7% | SN12C renal 72.2% | UO-31 renal 87.6% | ACHN renal 56.1% | CAKI-1 renal 70.4% | A498 renal 90.5% | CCRF-CEM leukemia 68.5% | MOLT-4 leukemia 61.9%

CS(=O)(=O)c1nccc(-c2c(-c3cccc(O)c3)nc3sccn23)n1
inactive: SK-MEL-2 melanoma 107% | EKVX NSCLC 88.7% | SN12C renal 91% | UO-31 renal 66.5% | ACHN renal 86.2% | CAKI-1 renal 95.5% | A498 renal 70.5% | CCRF-CEM leukemia 90% | MOLT-4 leukemia 93%

COc1cc2cc(Oc3ccc(NC(=O)Nc4ccc(Cl)c(C(F)(F)F)c4)cc3)c(C)nc2cc1OC
active: SK-MEL-2 melanoma -49.8% | EKVX NSCLC 8.83% | UO-31 renal -45.1% | CAKI-1 renal -8.92% | CCRF-CEM leukemia -17.6% | MOLT-4 leukemia -27.9%
inactive: SN12C renal 13.2% | ACHN renal 13.6% | A498 renal 10.5%

COc1ccc(/C=C2\CCCC3=C2NC(N)=NC3c2ccc(OC)cc2)cc1 (stereo unspecified)
inactive: SK-MEL-2 melanoma 98.2% | EKVX NSCLC 92.1% | SN12C renal 86.7% | UO-31 renal 72.8% | ACHN renal 98.3% | CAKI-1 renal 90.1% | A498 renal 84.5% | CCRF-CEM leukemia 87.6% | MOLT-4 leukemia 84.2%

COc1ccc(C(=O)N2C=Cc3ccccc3C2C#N)cc1 (stereo unspecified)
inactive: SK-MEL-2 melanoma 101% | EKVX NSCLC 99.4% | SN12C renal 89.3% | UO-31 renal 73.9% | ACHN renal 96.4% | CAKI-1 renal 87.3% | A498 renal 91.1% | CCRF-CEM leukemia 92.7% | MOLT-4 leukemia 83.4%

O=C(N/N=C/c1c(Cl)cccc1Cl)c1ccccc1Nc1cccc(C(F)(F)F)c1
inactive: SK-MEL-2 melanoma 71.4% | EKVX NSCLC 89.8% | SN12C renal 92.6% | UO-31 renal 93.7% | ACHN renal 102% | CAKI-1 renal 95.5% | CCRF-CEM leukemia 73.1% | MOLT-4 leukemia 77.9%
active: A498 renal -5.76%

Cc1cc(Cl)ccc1Nc1nc(C(F)(F)F)ccc1C(=O)N/N=C/c1c(Cl)cccc1Cl
active: SK-MEL-2 melanoma -17.4% | EKVX NSCLC 0.628% | SN12C renal 6.51% | UO-31 renal 4.21% | ACHN renal -8.52% | CAKI-1 renal -22.7% | A498 renal -60.8% | CCRF-CEM leukemia -18% | MOLT-4 leukemia -16.8%

CCn1c(SC/C(=N/O)c2ccccc2)nnc1-c1ccccc1
inactive: SK-MEL-2 melanoma 108% | EKVX NSCLC 90.6% | SN12C renal 88.6% | UO-31 renal 91.5% | ACHN renal 105% | CAKI-1 renal 89% | A498 renal 69.3% | CCRF-CEM leukemia 88.9% | MOLT-4 leukemia 94.8%

CS(=O)(=O)c1nccc(-c2c(-c3cccc(OCc4ccc(F)cc4)c3)nc3sccn23)n1
inactive: SK-MEL-2 melanoma 96% | EKVX NSCLC 97.2% | SN12C renal 77.7% | ACHN renal 94.9% | CAKI-1 renal 34.4% | A498 renal 77.3% | CCRF-CEM leukemia 50% | MOLT-4 leukemia 24.2%
active: UO-31 renal -24.1%

COc1cc2cc(Oc3ccc(NC(=O)c4cc(C(F)(F)F)cc(C(F)(F)F)c4)cc3)c(C)nc2cc1OC
inactive: SK-MEL-2 melanoma 64.6% | EKVX NSCLC 30.4% | SN12C renal 30.8% | UO-31 renal 30.9% | ACHN renal 32.3% | CAKI-1 renal 30.2% | A498 renal 40.5% | CCRF-CEM leukemia 33.7% | MOLT-4 leukemia 39.4%

O=C(N/N=C/c1ccc(Cl)cc1)c1ccccc1Nc1cccc(C(F)(F)F)c1
inactive: SK-MEL-2 melanoma 70.6% | EKVX NSCLC 66.6% | SN12C renal 91.3% | UO-31 renal 40.8% | ACHN renal 102% | CAKI-1 renal 86% | CCRF-CEM leukemia 69.7% | MOLT-4 leukemia 74.2%
active: A498 renal -13.2%
